Source: PubChem BioAssay
This is a sample that favours compounds with a hit; in the whole collection about 0.9% have one here.
Texas Red fluor: qHTS Assay for Spectroscopic Profiling in Texas Red Spectral Region | Compound fluorescence, Texas Red channel, 547/618 nm; active compounds read high | max dye-equivalent concentration, M | 59,000 tested, 0.06% active | AID 587, 2007; in the data active = max dye-equivalent concentration above about 10 nM; inconclusive = between about 1.1 nM and that limit
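Dye-equivalent concentrations come from scaling compound signal (ex 547, em 618 nm) to six Texas Red standard concentrations run on every plate, after 15 min room-temperature incubation in pH 8.0 Tris (100 mM).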
Rhodamine fluor: qHTS Assay for Spectroscopic Profiling in Rhodamine Spectral Region; Rhodamine-region fluorescence, 547/598 nm, Tris buffer; active compounds read high; AID 594, 2007; 59,000 tested, 0.05% active; max dye-equivalent concentration, M; in the data active = max dye-equivalent concentration above about 11 nM; inconclusive = between about 1.1 nM and that limit
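qHTS spectral profiling of compounds without any target or enzyme present, in pH 8.0 Tris buffer; plates were read after a 15-minute room-temperature incubation using the rhodamine-region filter set.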
Resorufin autofl: qHTS Assay for Spectroscopic Profiling in Resorufin Spectral Region; Compound fluorescence, resorufin region 547/598 nm, buffer; active compounds read high; max dye-equivalent concentration, M; AID 588, 2007; 59,000 tested, 0.04% active
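Tris 100 mM pH 8.0; compound added, 15 min RT; CCD imager read, ex 547 nm/em 598 nm; signal normalized to resorufin standard curve (six concentrations per plate) as dye-equivalent concentration.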
A488 fluor: qHTS Assay for Spectroscopic Profiling in A488 Spectral Region. compound autofluorescence, A488 spectral region, dye equivalency; Compound Type: qHTS ECL - MLSMR. max dye equivalency, M. 59,000 tested, 0.1% active
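Intrinsic compound fluorescence is measured in 100 mM Tris buffer at pH 8.0 following 15 min incubation at room temperature. Intensities at 480 nm excitation/540 nm emission are calibrated to an on-plate A488 concentration series, giving dye-equivalent concentrations.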
Fluorescein fluor: qHTS Assay for Spectroscopic Profiling in Fluorescein Spectral Region; Compound autofluorescence, 480/540 nm, fluorescein-equivalent; active compounds read high; max fluorescein-equivalent concentration, M; 59,000 tested, 0.91% active; AID 593, 2007; in the data active = max fluorescein-equivalent concentration above about 10 nM; inconclusive = between about 1.1 nM and that limit
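Normalized response (dye-equivalent concentration) derives from comparing each well's 540 nm emission, under 480 nm excitation, with plate-resident fluorescein standards. Compounds were held in 100 mM Tris, pH 8.0, for 15 min at room temperature.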
A647 autofl: qHTS Assay for Spectroscopic Profiling in A647 Spectral Region; 59,000 tested, under 10 active; AID 592, 2007; Compound fluorescence, A647 channel (570/671 nm), Tris buffer; max dye-equivalent concentration, M
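Fluorescence read (570 nm ex, 671 nm em) after 15 min RT incubation of compounds in 100 mM Tris buffer, pH 8.0; values expressed as dye-equivalent concentration against a six-point A647 standard series on each plate.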
Each line names hits and unclear results; the compound was inactive in the other large screens; ! = not confirmed by another sample. Unless noted, the rule behind the calls is not given here.

CCOC(=O)c1csc(NC(=O)CSc2nnnn2-c2ccc(OCC)cc2)n1	Fluorescein fluor 2.3e-08M
Cc1c(N=Cc2ccc(Cl)o2)c(=O)n(-c2ccccc2)n1C	Fluorescein fluor inconclusive
C[C@H]1C[C@@H]2[C@@H]([C@@H](O)C[C@@]3(C)[C@H]2CC[C@]3(O)C(=O)CO)[C@@]2(C)C=CC(=O)C=C12	Fluorescein fluor inconclusive
CCOC(=O)CCCN	Fluorescein fluor inconclusive
COc1ccccc1CN1CC[C@@]2(CCCN(C(=O)c3ccncc3)C2)C1	none
CN(C)S(=O)(=O)c1ccc2c(c1)/C(=C/c1cc3c([nH]1)CCCC3)C(=O)N2	Fluorescein fluor 1.9e-08M
N#CC(C(=O)NCCc1ccccc1)c1nc2ccccc2nc1N1CCCCC1 (stereo not drawn)	A488 fluor inconclusive, Fluorescein fluor 1.2e-07M
Cc1c(C(=O)O)c(O)cc2c1C(=O)c1c(O)c([C@@H]3O[C@H](CO)[C@@H](O)[C@H](O)[C@@H]3O)c(O)c(O)c1C2=O	none
CCOC(=O)N1CCN(Cc2nc3c(c(=O)n(C)c(=O)n3C)n2CCCc2ccccc2)CC1	Texas Red fluor inconclusive, Rhodamine fluor inconclusive, Resorufin autofl inconclusive, A488 fluor inconclusive, Fluorescein fluor 5.6e-08M
N#Cc1c(N)sc(=S)c2c1CCCC2	Texas Red fluor inconclusive, A488 fluor inconclusive, Fluorescein fluor 6.8e-08M
CCN1C(=O)C2(C(C#N)=C(N)Oc3cc(C)oc(=O)c32)c2ccccc21 (stereo not drawn)	Texas Red fluor inconclusive
CC(=O)OC[C@@H]1O[C@@H](Oc2cc(OC(C)=O)c3c(=O)cc(-c4ccc(OC(C)=O)c(OC(C)=O)c4)oc3c2)[C@H](OC(C)=O)[C@H](OC(C)=O)[C@@H]1OC(C)=O	none
COC(=O)[C@@H]1[C@@H]2C[C@H]3c4[nH]c5ccccc5c4CCN3C[C@@H]2CC[C@@H]1OS(=O)(=O)O	Fluorescein fluor inconclusive
NCC[C@H](N)C(=O)O	Texas Red fluor inconclusive
Cc1cccc(C)c1NC(=O)CN1CCN(CCCC(c2ccc(F)cc2)c2ccc(F)cc2)CC1	Fluorescein fluor 1e-08M
FC(F)(F)c1ccccc1-c1nc(NCc2cccnc2)c2ccccc2n1	Fluorescein fluor inconclusive
Cn1cc(C2=C(c3ccc(Cl)cc3Cl)C(=O)NC2=O)c2ccccc21	Rhodamine fluor inconclusive, Resorufin autofl inconclusive, A488 fluor 2.7e-08M, Fluorescein fluor 5e-07M
C[C@@H]1c2ccccc2Cn2cc3c(c21)C(=O)c1cccc(OP(=O)(O)OCc2ccccc2)c1C3=O	A488 fluor inconclusive, Fluorescein fluor 8.6e-08M
COc1cccc(N2C(=O)C3CC=C(Cl)CC3C2=O)c1 (stereo not drawn)	Fluorescein fluor 1.46e-08M
O=C1C2CC=C(Cl)CC2C(=O)N1CNc1ccccn1 (stereo not drawn)	none
CC(=O)Nc1c2c3c(cccc3n(C)c1=O)C(=O)c1ccccc1-2	A488 fluor inconclusive, Fluorescein fluor 1.74e-08M
CCCN1CC=C2C(C#N)=C(N)C(C#N)(C#N)C(c3cccc(OC)c3OC)C2C1 (stereo not drawn)	A488 fluor inconclusive, Fluorescein fluor 5.3e-08M
CCOc1cc(-c2ccc(N)c(OCC)c2)ccc1N	A488 fluor inconclusive, Fluorescein fluor 9.79e-08M
NC1=CC(=O)c2cccc3cccc1c23	A488 fluor inconclusive, Fluorescein fluor 3.6e-08M
C/C(=N\NC(=O)c1ccncc1)c1ccc2ccccc2c1O	A488 fluor inconclusive, Fluorescein fluor 3.52e-08M
O=C(CCN1C(=O)C2CC=C(Cl)CC2C1=O)N1CCCCC1 (stereo not drawn)	A488 fluor inconclusive, Fluorescein fluor 2.93e-08M
C[C@H]1[C@H](O)[C@@H](C)C=CC=CC=CC=CC=CC=CC=C[C@H](O[C@@H]2O[C@@H](C)[C@H](O)[C@@H](N)[C@@H]2O)C[C@@H]2O[C@](O)(C[C@@H](O)C[C@@H](O)[C@@H](O)CC[C@@H](O)C[C@@H](O)CC(=O)O[C@H]1C)C[C@H](O)[C@H]2C(=O)O	none
Cc1nnc2sc(-c3ccc(NC(=O)c4cccnc4)cc3)nn12	Texas Red fluor inconclusive, Fluorescein fluor inconclusive
Cc1ccc(/C=C/C2=Cc3c(sc(NC(=O)CSc4n[nH]c(N)n4)c3C#N)C(C)(C)C2)o1	Texas Red fluor 5.86e-08M, Rhodamine fluor 2.77e-08M, Resorufin autofl 2.41e-08M, A488 fluor inconclusive, Fluorescein fluor 1.18e-07M
Cc1ccc(C2NC(=O)c3ccccc3N2)s1 (stereo not drawn)	Texas Red fluor inconclusive
N#CC1=C(N)C(C#N)(C#N)C(c2ccc[nH]2)C2CCCC=C12 (stereo not drawn)	Fluorescein fluor 1.28e-08M
CCOc1ccc(C2C=C(c3ccccc3)Nc3ncnn32)cc1 (stereo not drawn)	Fluorescein fluor 1.3e-08M
Sc1ccc2ccccc2c1CNCc1ccccc1	none
CC(=O)c1ccc(N2C(=O)C3C(C2=O)C(C(=O)c2ccc(Cl)cc2)N2CCCC32)cc1 (stereo not drawn)	A488 fluor inconclusive, Fluorescein fluor 1.3e-07M
N#CC1=C(N)N2C(=C(C#N)C1c1ccccc1)Sc1ccccc12 (stereo not drawn)	A488 fluor inconclusive, Fluorescein fluor 4.21e-08M
CC(=O)c1c(C)nc2cc(Cl)ccc2c1N	none
COc1cccc(-c2nc(N3CCN(C)CC3)c3ccccc3n2)c1	Fluorescein fluor inconclusive
CCN1CCN(c2nc3ccccc3nc2C(C#N)C(=O)OCc2ccccc2)CC1 (stereo not drawn)	Fluorescein fluor inconclusive
O=C(c1ccco1)[C@@H]1[C@@H]2C(=O)N(c3ccccc3)C(=O)[C@@H]2C2c3ccccc3C=CN21 (stereo partly drawn)	Fluorescein fluor 1.8e-08M
COCCNc1ncnc2ccc(-c3ccoc3)cc12	Fluorescein fluor inconclusive
Cc1nc2ccc(Cl)cc2nc(C)/c1=N\O	Texas Red fluor inconclusive, A488 fluor inconclusive, Fluorescein fluor 1.1e-07M
O=C(c1ccc(Cl)cc1)C1C2C(=O)N(c3ccccc3)C(=O)C2C2CCCN21 (stereo not drawn)	A488 fluor inconclusive, Fluorescein fluor 5.2e-08M
CCC(=O)c1ccc(OCC(=O)N2CCc3cc(OC)c(OC)cc3C2)cc1	Fluorescein fluor inconclusive
CC1(C)Cc2c(C#N)c(N)sc(=S)c2CS1	Fluorescein fluor 1.1e-08M
Cc1ccnn2c(-c3ccccc3)c3c(=O)n(C)c(=O)n(C)c3c12	Fluorescein fluor 1.2e-08M
C=CCOC(=O)C(C#N)c1nc2ccccc2nc1N1CCN(Cc2ccc3c(c2)OCO3)CC1 (stereo not drawn)	Fluorescein fluor 1.2e-08M
COc1ccc(N(C)S(=O)(=O)c2ccc3c(c2)CCC(=O)N3)cc1	none
C[C@@H]1C(=O)O[C@@H]2C[C@@]34[C@H]5C[C@@H](C(C)(C)C)[C@@]36[C@@H](OC(=O)[C@@H]6O)O[C@]4(C(=O)O5)[C@@]12O	none
CC(C)OC(=O)c1nn2c(C(F)(F)F)cc(-c3ccc(Br)o3)nc2c1Br	Fluorescein fluor 1.6e-08M
CCCCCCNC(=O)C(C#N)c1nc2ccccc2nc1N1CCOCC1 (stereo not drawn)	A488 fluor 3e-08M, Fluorescein fluor 4.1e-07M
